Source: PubChem BioAssay AID1159580 (chemical genetic matrix, 2015)
The campaign covered roughly 5,500 compounds. About 2,000 (36%) were called active. About 18% were inconclusive and are not listed. This is one part of the list. A number with no mark means an inactive call. Rule as the data show it: active = normalized growth mostly below about 0.91 (no sharp cut-off); inconclusive = no clear call, values can overlap the other calls; inactive = mostly above about 0.92.

Assay: chemical genetic growth profiling, strain panel (AID 1159580);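 also: tested at 20 µM; growth read once vehicle control cultures reached saturation at 30 °C; 1 = growth at the plate median or of vehicle wells; lower values mean less growth of the strain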
Conditions: growth OD
[1] = S. cerevisiae deletion strains, locus YDL101C, strain DUN1, hits give low values
[2] = S. cerevisiae deletion strains, locus YGR229C, strain SMI1, hits give low values
[3] = S. cerevisiae deletion strains, locus YHR030C, strain SLT2, hits give low values
[4] = S. cerevisiae deletion strains, locus YJR075W, strain HOC1, hits give low values
[5] = S. cerevisiae deletion strains, locus YPL055C, strain LGE1, hits give low values

For `O=C1NC(=O)/C(=C/c2ccc(OS(=O)(=O)c3ccc(Cl)cc3)cc2)N1`, the normalized growth (S. cerevisiae deletion strains, locus YAL013W, strain DEP1, hits give low values) was 1, the normalized growth (S. cerevisiae deletion strains, locus YBR229C, strain ROT2, hits give low values) was 1.03 and the normalized growth [1] was 0.983. The normalized growth (S. cerevisiae deletion strains, locus YDL134C, strain PPH21, hits give low values) was 0.991, the normalized growth (S. cerevisiae deletion strains, locus YDR150W, strain NUM1, hits give low values) was 0.957 and the normalized growth (S. cerevisiae deletion strains, locus YEL061C, strain CIN8, hits give low values) was 1.01. It also gave a normalized growth (S. cerevisiae deletion strains, locus YGR078C, strain PAC10, hits give low values) of 0.983, a normalized growth [2] of 1.01 and a normalized growth [3] of 0.989. It also gave a normalized growth (S. cerevisiae deletion strains, locus YHR087W, strain rtc3, hits give low values) of 1.02, a normalized growth (S. cerevisiae deletion strains, locus YJL187C, strain SWE1, hits give low values) of 1.04 and a normalized growth (S. cerevisiae deletion strains, locus YJR043C, strain POL32, hits give low values) of 0.982. It also gave a normalized growth [4] of 1.03, a normalized growth (S. cerevisiae deletion strains, locus YLR039C, strain RIC1, hits give low values) of 1.02 and a normalized growth (S. cerevisiae deletion strains, locus YLR058C, strain SHM2 (second series), hits give low values) of 1.02. The normalized growth (S. cerevisiae deletion strains, locus YLR085C, strain ARP6, hits give low values) was 0.999, the normalized growth (S. cerevisiae deletion strains, locus YLR262C, strain YPT6, hits give low values) was 0.996 and the normalized growth (S. cerevisiae deletion strains, locus YML094W, strain GIM5, hits give low values) was 1. It also gave a normalized growth (S. cerevisiae deletion strains, locus YMR219W, strain ESC1, hits give low values) of 1.01, a normalized growth (S. cerevisiae deletion strains, locus YMR263W, strain SAP30, hits give low values) of 1 and a normalized growth (S. cerevisiae deletion strains, locus YNL128W, strain TEP1, hits give low values) of 0.978. The normalized growth (S. cerevisiae deletion strains, locus YNL153C, strain GIM3, hits give low values) was 0.99, the normalized growth (S. cerevisiae deletion strains, locus YNL298W, strain CLA4 (second series), hits give low values) was 0.976 and the normalized growth (S. cerevisiae deletion strains, locus YNL322C, strain KRE1, hits give low values) was 0.998. It also gave a normalized growth (S. cerevisiae deletion strains, locus YNR030W, strain Alg12, hits give low values) of 1, a normalized growth [5] of 1.06 and a normalized growth (S. cerevisiae deletion strains, locus YPL241C, strain CIN2, hits give low values) of 1. For the same compound, the normalized growth (S. cerevisiae deletion strains, locus YPR135W, strain CTF4, hits give low values) was 0.978 and the normalized growth (S. cerevisiae strains, strain wild type, hits give low values) was 0.964.
Compound `CN(C)c1ccc(/C=C2\C(=O)Nc3ccccc32)cc1` has a normalized growth (S. cerevisiae deletion strains, locus YAL040C, strain CLN3, hits give low values) of 0.95, a normalized growth (S. cerevisiae deletion strains, locus YCL061C, strain MRC1 (second series), hits give low values) of 0.993 and a normalized growth (S. cerevisiae deletion strains, locus YDR363W, strain ESC2, hits give low values) of 0.963. The normalized growth (S. cerevisiae deletion strains, locus YER002W, strain NOP16, hits give low values) was 0.877 (active), the normalized growth [2] was 0.93 and the normalized growth [4] was 0.972. For the same compound, the normalized growth (S. cerevisiae deletion strains, locus YMR307W, strain GAS1, hits give low values) was 0.984, the normalized growth (S. cerevisiae deletion strains, locus YNL175C, strain NOP13, hits give low values) was 0.809 (active) and the normalized growth (S. cerevisiae deletion strains, locus YNL197C, strain WHI3, hits give low values) was 0.942. For the same compound, the normalized growth (S. cerevisiae deletion strains, locus YNL224C, strain SQS1, hits give low values) was 0.891 (active), the normalized growth (S. cerevisiae deletion strains, locus YOR083W, strain WHI5 (second series), hits give low values) was 0.786 (active) and the normalized growth [5] was 0.972.
`O=C1Nc2ccccc2/C1=C/c1ccc(C(F)(F)F)cc1Cl` showed a normalized growth (S. cerevisiae deletion strains, locus YAR019C, strain CDC15, hits give low values) of 0.978, a normalized growth (S. cerevisiae deletion strains, locus YBL105C, strain PKC1, hits give low values) of 0.965 and a normalized growth (S. cerevisiae deletion strains, locus YBR135W, strain CKS1, hits give low values) of 0.966. It also gave a normalized growth (S. cerevisiae deletion strains, locus YBR136W, strain MEC1, hits give low values) of 0.982, a normalized growth (S. cerevisiae deletion strains, locus YBR160W, strain CDC28, hits give low values) of 0.979 and a normalized growth (S. cerevisiae deletion strains, locus YDL017W, strain CDC7, hits give low values) of 0.972. For the same compound, the normalized growth (S. cerevisiae deletion strains, locus YDL028C, strain MPS1, hits give low values) was 0.977, the normalized growth [1] was 0.983 and the normalized growth (S. cerevisiae deletion strains, locus YDL108W, strain KIN28, hits give low values) was 0.974. The normalized growth (S. cerevisiae deletion strains, locus YDL132W, strain cdc53, hits give low values) was 0.982, the normalized growth (S. cerevisiae deletion strains, locus YDL214C, strain PRR2, hits give low values) was 0.884 and the normalized growth (S. cerevisiae deletion strains, locus YDR052C, strain DBF4, hits give low values) was 0.979. It also gave a normalized growth (S. cerevisiae deletion strains, locus YDR054C, strain cdc34, hits give low values) of 0.958, a normalized growth (S. cerevisiae deletion strains, locus YDR226W, strain ADK1, hits give low values) of 0.961 and a normalized growth (S. cerevisiae deletion strains, locus YDR477W, strain SNF1, hits give low values) of 0.93. For the same compound, the normalized growth (S. cerevisiae deletion strains, locus YER123W, strain YCK3, hits give low values) was 0.939, the normalized growth (S. cerevisiae deletion strains, locus YER133W, strain GLC7, hits give low values) was 0.953 and the normalized growth (S. cerevisiae deletion strains, locus YFL009W, strain cdc4, hits give low values) was 0.976. It also gave a normalized growth (S. cerevisiae deletion strains, locus YFL029C, strain CAK1, hits give low values) of 0.979, a normalized growth (S. cerevisiae deletion strains, locus YFR003C, strain YPI1, hits give low values) of 0.973 and a normalized growth (S. cerevisiae deletion strains, locus YFR019W, strain FAB1, hits give low values) of 0.979. It also gave a normalized growth (S. cerevisiae deletion strains, locus YFR028C, strain CDC14, hits give low values) of 0.974, a normalized growth (S. cerevisiae deletion strains, locus YGR040W, strain KSS1, hits give low values) of 0.931 and a normalized growth (S. cerevisiae deletion strains, locus YGR052W, strain FMP48, hits give low values) of 0.896. The normalized growth (S. cerevisiae deletion strains, locus YGR092W, strain DBF2, hits give low values) was 0.905, the normalized growth [3] was 0.741 (active) and the normalized growth (S. cerevisiae deletion strains, locus YHR079C, strain IRE1, hits give low values) was 0.883. It also gave a normalized growth (S. cerevisiae deletion strains, locus YHR082C, strain KSP1, hits give low values) of 0.934, a normalized growth (S. cerevisiae deletion strains, locus YHR205W, strain SCH9, hits give low values) of 0.84 and a normalized growth (S. cerevisiae deletion strains, locus YIL147C, strain SLN1, hits give low values) of 0.973. For the same compound, the normalized growth (S. cerevisiae deletion strains, locus YJL095W, strain BCK1, hits give low values) was 0.918, the normalized growth (S. cerevisiae deletion strains, locus YJL128C, strain PBS2, hits give low values) was 0.903 and the normalized growth (S. cerevisiae deletion strains, locus YJL157C, strain FAR1, hits give low values) was 0.958. It also gave a normalized growth (S. cerevisiae deletion strains, locus YJR016C, strain ILV3, hits give low values) of 0.98, a normalized growth (S. cerevisiae deletion strains, locus YJR066W, strain TOR1 (second series), hits give low values) of 0.955 and a normalized growth (S. cerevisiae deletion strains, locus YJR066W, strain TOR1, hits give low values) of 0.899. For the same compound, the normalized growth (S. cerevisiae deletion strains, locus YKL048C, strain ELM1, hits give low values) was 0.958, the normalized growth (S. cerevisiae deletion strains, locus YKL067W, strain YNK1, hits give low values) was 0.877 and the normalized growth (S. cerevisiae deletion strains, locus YKL101W, strain HSL1, hits give low values) was 0.891. The normalized growth (S. cerevisiae deletion strains, locus YKL193C, strain SDS22, hits give low values) was 0.969, the normalized growth (S. cerevisiae deletion strains, locus YKL203C, strain TOR2, hits give low values) was 0.995 and the normalized growth (S. cerevisiae deletion strains, locus YLR113W, strain HOG1, hits give low values) was 0.78 (active). For the same compound, the normalized growth (S. cerevisiae deletion strains, locus YLR133W, strain CKI1, hits give low values) was 0.932, the normalized growth (S. cerevisiae deletion strains, locus YLR403W, strain SFP1, hits give low values) was 0.952 and the normalized growth (S. cerevisiae deletion strains, locus YML070W, strain DAK1, hits give low values) was 0.936. For the same compound, the normalized growth (S. cerevisiae deletion strains, locus YMR001C, strain CDC5, hits give low values) was 0.968, the normalized growth (S. cerevisiae deletion strains, locus YMR205C, strain PFK2 (second series), hits give low values) was 0.931 and the normalized growth (S. cerevisiae deletion strains, locus YMR277W, strain FCP1, hits give low values) was 0.963. It also gave a normalized growth (S. cerevisiae deletion strains, locus YNL006W, strain LST8, hits give low values) of 0.979, a normalized growth (S. cerevisiae deletion strains, locus YNL020C, strain ARK1, hits give low values) of 0.916 and a normalized growth (S. cerevisiae deletion strains, locus YNL161W, strain CBK1, hits give low values) of 0.972. For the same compound, the normalized growth (S. cerevisiae deletion strains, locus YNL183C, strain NPR1, hits give low values) was 0.881, the normalized growth (S. cerevisiae deletion strains, locus YNL207W, strain RIO2, hits give low values) was 0.98 and the normalized growth (S. cerevisiae deletion strains, locus YNL222W, strain SSU72, hits give low values) was 0.968. The normalized growth (S. cerevisiae deletion strains, locus YNL307C, strain MCK1 (second series), hits give low values) was 0.882, the normalized growth (S. cerevisiae deletion strains, locus YOL078W, strain AVO1, hits give low values) was 0.966 and the normalized growth (S. cerevisiae deletion strains, locus YOL136C, strain PFK27, hits give low values) was 0.93. It also gave a normalized growth (S. cerevisiae deletion strains, locus YOR061W, strain CKA2, hits give low values) of 0.929, a normalized growth (S. cerevisiae deletion strains, locus YOR119C, strain RIO1, hits give low values) of 0.926 and a normalized growth (S. cerevisiae deletion strains, locus YOR231W, strain MKK1, hits give low values) of 0.914. For the same compound, the normalized growth (S. cerevisiae deletion strains, locus YOR329C, strain SCD5, hits give low values) was 0.972, the normalized growth (S. cerevisiae deletion strains, locus YPL031C, strain PHO85, hits give low values) was 0.932 and the normalized growth (S. cerevisiae deletion strains, locus YPL153C, strain RAD53, hits give low values) was 0.934. The normalized growth (S. cerevisiae deletion strains, locus YPL204W, strain HRR25, hits give low values) was 0.916, the normalized growth (S. cerevisiae deletion strains, locus YPL209C, strain IPL1, hits give low values) was 0.974 and the normalized growth (S. cerevisiae deletion strains, locus YPL256C, strain CLN2, hits give low values) was 0.827 (active). For the same compound, the normalized growth (S. cerevisiae deletion strains, locus YPR025C, strain CCL1, hits give low values) was 0.97, the normalized growth (S. cerevisiae deletion strains, locus YPR106W, strain ISR1, hits give low values) was 0.958 and the normalized growth (S. cerevisiae deletion strains, locus YPR111W, strain DBF20, hits give low values) was 0.936. The normalized growth (S. cerevisiae deletion strains, strain NNK1, hits give low values) was 0.97 and the normalized growth (S. cerevisiae deletion strains, strain TSCII, hits give low values) was 0.963.
